{"source": "PubChem BioAssay (Tox21)", "note": "Results filed as inconclusive are left out. A call without a number means that no potency is given here. A number with no mark means an inactive call. Active and inactive are the calls of the source. Calls follow the shape of the full dose curve."}
{"experiment": "qHTS assay for small molecule disruptors of the mitochondrial membrane potential - cell viability (AID 720634);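 also: human HepG2 liver cancer cells; nearly all actives have a fitted effect of over 20% in size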", "details": "HepG2 viability, ATP luminescence (CellTiter-Glo), 1 h; series mostly up to 83.2 µM; activity change, negative = cytotoxicity: at the top concentration", "source_text": "U.S. Tox21 Program National Center for Advancing Translational Sciences [NCATS] NIH Chemical Genomics Center [NCGC] U.S. Environmental Protection Agency [EPA] National Institutes of Environmental Health Sciences [NIEHS] National Toxicology Program [NTP] U.S. Food and Drug Administration [FDA] Tox21 Assay Overview: Mitochondrial membrane potential (MMP), one of the parameters for mitochondrial function, is generated by mitochondrial electron transport chain that creates an electrochemical gradient by a series of redox reactions. This gradient drives the synthesis of ATP, a crucial molecule for various cellular processes. Measuring MMP in living cells is commonly used to assess the effect of chemicals on mitochondrial function; decreases in MMP can be detected using lipophilic cationic fluorescent dyes. […] The dye accumulates in the mitochondria of healthy cells as aggregates, with red fluorescence. The mitochondrial potential decreases and the dye could not accumulate in the mitochondria and remains in the cytoplasm in monomers, with green fluorescence. In addition to the mitochondrial potential assay, these cells were also used to test the cytotoxicity by determining the cell viability in the culture based on the quantitation of ATP present. The cytotoxicity was measured in the same assay well of MMP assay.\nTox21 Assay Protocol Summary: 2,000 HepG2 cells in 5 uL/well were dispensed into black, clear-bottom 1536-well plates using a Multidrop Combi (Thermo Scientific) dispenser. The assay plates were incubated for an overnight at 37 C to allow cells to attach to the wells, followed by the transfer of 23 nL compound or DMSO vehicle by a pin tool (Kalypsys). The plates were incubated for 1 hr at 37 C and 5% CO2, followed by the addition of 5 uL of 2X m-MPI dye into each well using Flying Reagent Dispenser (Aurora Discovery) and then CellTiter-Glo reagent was added at 4 uL/well and incubated 30 min at room temperature. Then luminescence intensity was quantified on a ViewLux CCD-based plate reader.", "units": {"activity change, negative = cytotoxicity": "%"}}
{"smiles": "CC(O)COCC(C)O", "note": "(stereo not given)", "Potency": "inactive"}
{"smiles": "CC(=O)OCC(=O)[C@@]12N=C(C)O[C@@H]1C[C@H]1[C@@H]3CCC4=CC(=O)C=C[C@]4(C)[C@H]3[C@@H](O)C[C@@]12C", "Potency": "inactive"}
{"smiles": "CC[C@H](C)C(=O)O[C@H]1C[C@@H](C)C=C2C=C[C@H](C)[C@H](CC[C@@H]3C[C@@H](O)CC(=O)O3)[C@H]21", "activity change, negative = cytotoxicity": -17.6}
{"smiles": "CC(=O)c1ccccc1", "Potency": "inactive"}
{"smiles": "O=C(O)c1ccc(C(=O)O)cc1", "Potency": "inactive"}
{"smiles": "O=C(O)c1cc(=O)c2c(OCC(O)COc3cccc4oc(C(=O)O)cc(=O)c34)cccc2o1", "Potency": "inactive"}
{"smiles": "Cc1cccc(O)c1", "Potency": "inactive"}
{"smiles": "OCCOCCOCCO", "Potency": "inactive"}
{"smiles": "CC1CCC(C(C)C)C(O)C1", "note": "(stereo not given)", "Potency": "inactive"}
{"smiles": "CC(C)CC(=O)CC(C)C", "Potency": "inactive"}
{"smiles": "CCCCCC1=CCCC1=O", "Potency": "inactive"}
{"smiles": "O=[N+]([O-])c1ccc(/C=C/c2ccc([N+](=O)[O-])cc2S(=O)(=O)O)c(S(=O)(=O)O)c1", "Potency": "inactive"}
{"smiles": "Cc1cccnc1", "Potency": "inactive"}
{"smiles": "CN(C)CCCN", "Potency": "inactive"}
{"smiles": "Cc1cnc(C(=O)NCCc2ccc(S(=O)(=O)NC(=O)NC3CCCCC3)cc2)cn1", "Potency": "inactive"}
{"smiles": "CCc1ccc(CCOc2ccc(CC3SC(=O)NC3=O)cc2)nc1", "note": "(stereo not given)", "activity change, negative = cytotoxicity": -0.709}
{"smiles": "C#C[C@]1(O)CC[C@H]2[C@@H]3CCC4=CC(=O)CC[C@@H]4[C@H]3CC[C@@]21C", "Potency": "inactive"}
{"smiles": "CCCCCCCC(=O)OC", "Potency": "inactive"}
{"smiles": "C=C(C)C(=O)O[C@H]1C[C@@H]2CC[C@@]1(C)C2(C)C", "Potency": "inactive"}
{"smiles": "CC1CCC2CC1C2(C)C", "note": "(stereo not given)", "Potency": "inactive"}
{"smiles": "Fc1ccc(Br)cc1", "Potency": "inactive"}
{"smiles": "CCOC(=O)NNc1nncc2ccccc12", "activity change, negative = cytotoxicity": -6.01}
{"smiles": "CC(C)(C)[C@@H](O)[C@@H](Cc1ccc(Cl)cc1)n1cncn1", "Potency": "inactive"}
{"smiles": "c1ccc(OCCOc2ccccc2)cc1", "Potency": "inactive"}
{"smiles": "CN(C)CCOCCN(C)C", "Potency": "inactive"}
{"smiles": "c1c[nH]cn1", "Potency": "inactive"}
{"smiles": "Cc1ccc2oc(=O)ccc2c1", "Potency": "inactive"}
{"smiles": "O=C(O)CCCC[C@@H]1SC[C@@H]2NC(=O)N[C@@H]21", "Potency": "inactive"}
{"smiles": "CCN(CC)c1ccc(C(=O)c2ccccc2C(=O)O)c(O)c1", "Potency": "inactive"}
{"smiles": "O=c1[nH]nnc2ccccc12", "Potency": "inactive"}
{"smiles": "CC(=O)Nc1ccccc1", "Potency": "inactive"}
{"smiles": "CCCCCCCCC/C=C/CC1CC(=O)OC1=O", "note": "(stereo not given)", "Potency": "inactive"}
{"smiles": "C[C@H]1C[C@H]2[C@@H]3CCC4=CC(=O)C=C[C@]4(C)[C@@]3(F)[C@@H](O)C[C@]2(C)[C@@]1(O)C(=O)CO", "Potency": "inactive"}
{"smiles": "CC(=O)CC(=O)Nc1ccccc1", "Potency": "inactive"}
{"smiles": "COc1cc(Cc2cnc(N)nc2N)cc(OC)c1OC", "Potency": "inactive"}
{"smiles": "O=C(OCCOCCOC(=O)c1ccccc1)c1ccccc1", "Potency": "inactive"}
{"smiles": "O=C(O)c1ccc2c(c1)C(=O)OC2=O", "Potency": "inactive"}
{"smiles": "CCCCC(CC)COC(=O)CS", "note": "(stereo not given)", "Potency": "inactive"}
{"smiles": "C=CCNC(N)=S", "Potency": "inactive"}
{"smiles": "COc1ccc(Cl)cc1C(=O)NCCc1ccc(S(=O)(=O)NC(=O)NC2CCCCC2)cc1", "Potency": "inactive"}
